Reference: the supplement of paper PMC6555819

How the values were obtained:
Experiment in all cases: PBM binding z-score (relative to random genomic background probes); higher = stronger binding; sequences stand for … in GC…GCGATTGACAGCGTAGAATGAAGG
[1] = system: FXR:RXRa (NR concentration 270 nM, RXRa partner concentration 90 nM)
Summary of the method: (§1)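 The probes on custom Agilent 4×180K protein-binding microarrays were double-stranded, with 34-nt variable regions bearing direct-repeat seeds, single-nucleotide variants, half-site ablations and random human genomic background sequences. Incubation lasted 1 h with ligand-free nuclear receptor dimers in PBS pH 7.4, 2% milk, 0.02% Triton X-100, 1 mM DTT, 0.2 mg/mL BSA and 0.4 mg/ml salmon testes DNA. Antibodies against each partner (one per run) detected bound dimers, and fluorescence scans were regression-normalized. Binding z-scores take the random background probes as reference.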

[2] = system: LXRa:RXRa (NR concentration 270 nM, RXRa partner concentration 90 nM)
Summary of the method: as §1

[3] = system: LXRa homodimer (NR concentration 270 nM)
Summary of the method: as §1

[4] = system: LXRb:RXRa (NR concentration 270 nM, RXRa partner concentration 90 nM)
Summary of the method: as §1

[5] = system: LXRb homodimer (NR concentration 270 nM)
Summary of the method: as §1

[6] = system: PPARa:RXRa (NR concentration 270 nM, RXRa partner concentration 90 nM)
Summary of the method: as §1

[7] = system: PPARg:RXRa (NR concentration 180 nM, RXRa partner concentration 90 nM)
Summary of the method: as §1

[8] = system: PPARg:RXRa 270nM:90nM, anti-RXR (NR concentration 270 nM, RXRa partner concentration 90 nM)
Summary of the method: as §1

[9] = system: PPARg:RXRa 30nM:10nM, anti-RXR (NR concentration 30 nM, RXRa partner concentration 10 nM)
Summary of the method: as §1

[10] = system: PPARg:RXRa 90nM:30nM, anti-RXR (NR concentration 90 nM, RXRa partner concentration 30 nM)
Summary of the method: as §1

[11] = system: PPARg:RXRa DBDmut IVT, anti-RXR (DBD mutation: RXRa K156A/R161A, NR concentration 270 nM, RXRa partner concentration 90 nM)
Summary of the method: as §1

[12] = system: PPARg:RXRa IVT, anti-PPARg (NR concentration 270 nM, RXRa partner concentration 90 nM)
Summary of the method: as §1

[13] = system: PPARg DBDmut:RXRa IVT, anti-PPARg (DBD mutation: PPARg1 K132A/R137A, NR concentration 270 nM, RXRa partner concentration 90 nM)
Summary of the method: as §1

[14] = system: PPARg DBDmut IVT, anti-PPARg (DBD mutation: PPARg1 K132A/R137A, NR concentration 270 nM)
Summary of the method: as §1

[15] = system: PPARg homodimer (NR concentration 180 nM)
Summary of the method: as §1

[16] = system: PXR:RXRa (NR concentration 270 nM, RXRa partner concentration 90 nM)
Summary of the method: as §1

[17] = system: PXR homodimer (NR concentration 270 nM)
Summary of the method: as §1

[18] = system: RARa:RXR (NR concentration 270 nM, RXRa partner concentration 90 nM)
Summary of the method: as §1

[19] = system: RARa homodimer (NR concentration 270 nM)
Summary of the method: as §1

[20] = system: RARb:RXRa (NR concentration 270 nM, RXRa partner concentration 90 nM)
Summary of the method: as §1

Sequence	PBM binding z-score [1]	PBM binding z-score [2]	PBM binding z-score [3]	PBM binding z-score [4]	PBM binding z-score [5]	PBM binding z-score [6]	PBM binding z-score [7]	PBM binding z-score [8]	PBM binding z-score [9]	PBM binding z-score [10]	PBM binding z-score [11]	PBM binding z-score [12]	PBM binding z-score [13]	PBM binding z-score [14]	PBM binding z-score [15]	PBM binding z-score [16]	PBM binding z-score [17]	PBM binding z-score [18]	PBM binding z-score [19]	PBM binding z-score [20]
ATCTGTAGGTTACATCCGGGTCATTCAGGCTATG	1.94	4.67	1.97	2.81	1.35	3.22	1.98	2.56	0.963	1.83	3.84	4.04	1.35	1.89	1.96	3.52	1.9	3.18	0.982	2.34
GCTAGTTGGTCAGTAAAGGGTCACACACCGGTCG	2.1	2.52	1.36	2.63	0.0328	3.36	1.72	2.79	0.505	1.89	0.794	2.2	-0.362	-0.645	2.52	3.32	0.202	4.15	0.553	3.43
CCTAGTTGGTCATGGTCACACACGCTATAGGTAC	-0.0474	0.0849	0.431	0.71	0.175	0.348	1.04	0.761	0.167	0.467	1.53	1.72	0.378	0.935	0.845	0.223	0.732	0.207	1.39	1.46
CAAACTAGGTCAAAGGTCTAAGTCGAGCCAACCA	5.29	4.37	0.54	3.21	0.734	6.51	12	10	9.99	11.8	8.53	8.69	8.12	5.58	7.53	3.11	0.0192	4.84	0.718	3.91
CCTTACGGGTCACTGACAGGTTATAGTATTTGGA	5.25	4.01	0.456	3.4	0.163	4.95	4.75	4.34	1.8	2.96	3.44	3.9	0.845	0.452	2.3	3.46	0.317	4.47	0.728	3.93
CGTCAAAGTTCGAGGTAACGTAACAGAAAGCAGC	1.32	1.25	0.0429	0.91	-0.403	1.74	1.36	1.98	0.481	1.36	0.256	0.878	-1.11	0.105	1.18	1.28	0.589	1.39	0.233	2.73
GCTAGTTGGACAGTAAAAGGTCACACACCGGTCG	2.82	4.25	4.25	4.22	0.188	4.4	2.61	3.78	1.89	3.36	0.431	2.16	-0.417	-0.407	3.24	4.68	1.09	5.53	1.25	3.95
ATATGCAGGTTAAGGGTCATTCAGGTTGGTTCGC	5.08	4.8	3.05	4.56	1.17	5.84	9.18	7.85	8.36	8.7	3.94	5.19	0.744	1.06	2.9	5.48	1.82	6.03	1.71	3.6
ACAGACAGATGATGAAGGTAACTCAGGCTATCAT	0.128	-0.0336	0.0406	0.0281	0.222	-0.128	0.719	-0.0905	0.15	-0.00308	-0.169	-0.00444	1.17	0.707	0.677	-0.0799	0.468	0.101	0.591	0.13
TCTTGTATATCAACAGGAGGTTAAGAAAGATCGA	0.413	1.42	0.536	1.16	0.307	1.29	0.477	1.5	3.07	2.27	1.71	0.652	1.56	1.04	0.679	1.2	0.265	1.32	0.86	0.806
TCTTGTAGATAAATAGAGGTTAAGAAAGTGCGCT	1.41	3.4	1.55	1.9	0.214	1.73	0.624	1.83	2.94	2.84	2.53	0.875	1.18	0.956	0.0767	2.77	0.529	1.8	1.33	0.915
CCTAGTTGGTCGGGAGGTCACACACCGGATATGA	3.79	3.32	2.67	3.48	1.04	3.89	2.12	2.73	0.776	2.07	-0.134	1.89	0.253	0.694	3.59	4.29	2.4	4.55	2.58	3.47
CTAACTAGGTCAAAGGTCAAAGTCGAGCCAACCA	8.53	7.32	5.19	7.21	2.96	7.74	14	11.2	13.1	13.2	9.01	9.15	2.95	1.6	4.42	7.03	1.84	8.76	2.8	5.8
CGTCAAAGTTCAACCAAGGTAACGTAAAGCACGC	7.34	6.27	4.15	4.07	1.7	5.02	5.31	5.53	2.39	4.77	0.703	2.22	0.566	0.664	3.1	5.55	4.15	4.39	1.73	5.25
TCATATAGGTAAAAAGGTGAAAGTCCGTAAGTTA	1.56	1.85	0.558	1.8	0.394	3.53	3.87	5.05	5.01	5.53	4.17	4	0.729	0.649	1.85	1.4	0.696	2.87	1.81	2.03
CGAACTAGGTCAGAACAGGACAGTCAAGGATGAT	1.77	1.06	0.173	0.627	-0.362	3.31	5.24	4.41	1.74	3.31	7.24	7.46	1.4	0.732	0.7	1.08	0.108	1.05	0.263	3.08
GCATACAGGTGAAACGCAGGTAACTCAGGGTGGC	-0.0721	0.132	-0.487	-0.143	-0.74	1.35	1.04	0.609	-0.12	0.232	3.57	1.78	-0.446	-0.192	-0.115	-0.254	-0.513	0.243	-0.373	0.744
TCTAGTTGGTCACGGAGGTCACACAAGACGGGTA	3.16	3.39	2.41	3.46	0.597	3.99	3.49	4.05	3.51	3.75	2.31	4.34	0.505	0.71	2.71	4.55	1.16	4.17	1.37	3.87
CCTCGGTGGACAACAGGAGGTCAGAGCTGCCAGA	0.578	1.81	1.76	1.05	-0.647	1.67	0.123	0.139	-0.911	-0.207	-0.628	0.0551	-1.3	-1.14	0.735	1.53	0.332	1.77	0.503	1.93
GCATATAGGTAATACTAGGTGAAAGTCCGATTGT	0.715	2.49	0.179	0.49	-0.275	2.06	2.22	2.48	1.09	2.43	4.82	4.2	0.862	0.925	0.614	0.155	0.151	1.1	0.695	0.113
GGAGACAGGTGAAACGCAGGTAACTCAGGGTGGC	0.0373	0.224	-0.296	-0.0924	-0.712	1.03	0.617	0.0474	-0.768	-0.000912	0.957	0.901	-1.26	-0.98	-0.102	-0.298	-0.332	0.137	-0.68	0.904
TCCAGTAGGTTAGTCGGGGCATTCAGCCAACATA	0.407	0.471	0.422	0.794	-0.477	1.38	0.45	2.08	2.7	2.41	3.62	3.02	-0.197	-0.452	0.925	0.439	0.18	0.346	0.0406	0.79
CATACAGGGTCAGCTAGGCTAGAGTAGGGACGGC	4.44	2.68	-0.0896	2.06	-0.0361	4.12	3.06	2.93	0.539	2.03	1.19	2.32	0.769	0.0787	1.21	1.85	-0.333	2.72	0.409	3.96
AGTCAAAGTTCATCCAGGTAACGTAAGATATGCT	6.4	6.22	5.22	3.62	1.6	4.82	6.19	6.44	3.61	5.54	0.286	3.48	1.21	1.23	2.63	5.26	8.19	3.69	1.34	4.83
CAAACTAGGTCACCGGAAGGACAAAGTCCGCATG	4.67	3.57	0.547	2.71	0.36	5.63	9.49	7.51	6.09	7.18	8.34	9.2	4.33	1.54	2.4	2.89	0.127	4.17	0.734	4.69
ATCGAAATGTCGAGGTGAGTATAGAGAAAGGGAA	0.0498	-0.124	-0.716	-0.253	-0.363	0.204	0.315	0.0336	0.162	0.363	-0.755	0.414	0.309	0.489	-0.704	-0.204	-0.513	0.129	-0.696	0.538
CGAACGAGGGCATGAGTTGTTAGCAAATGCCGAT	0.401	0.0861	-0.503	0.156	-1.1	1.01	1.08	1.21	-0.27	0.425	3.23	2.05	-0.603	-0.6	-0.0331	0.251	-0.0972	0.245	-0.393	1.98
ATCTCTAGGTAACCTAGTTCAGTGAATGCCGAAC	0.745	1.07	0.16	1.26	0.421	2.24	1.69	1.42	0.221	0.568	4.08	4.62	1.92	1.24	1.02	1.02	0.262	0.692	0.202	0.704
